Records with an inconclusive call do not appear. Activity calls are given as the source filed them. Unless noted, calls come from the whole dose curve; as a rule, active = well fitted curve in the direction sought with a large enough effect; inconclusive = small, poorly fitted or top-dose-only effect, or another doubt; inactive = no such curve, though single readings can be large; an effect the other way counts as inactive or inconclusive.
Assays:
[1] = biological target: Guanine nucleotide-binding protein G(i) subunit alpha-1 (Homo sapiens) (UniProt P63096); experiment: qHTS Assay for Inhibitors of RGS12 GoLoco Motif Activity (Green Fluorophore) (AID 879);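 note: negative values mean loss of peptide binding seen as reduced polarization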
How it was run: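 Fluorescence polarization assay: 50 nM Gαi1 with 10 nM FITC-labeled RGS12 GoLoco peptide in 10 mM Tris pH 7.5, 150 mM NaCl, 0.1 mM GDP, 0.05% NP40, 10 min at room temperature with compound.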

[2] = biological target: Pyruvate kinase PKM (Homo sapiens) (UniProt P14618); experiment: qHTS Assay for Activators of Human Muscle Pyruvate Kinase (AID 954; active = well fitted curve in the direction sought with a large enough effect, not every such curve was filed as active)
How it was run: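 Purified human PKM2 (0.1 nM) with 0.5 mM PEP (Km) and 0.1 mM ADP in 50 mM imidazole pH 7.2, KCl, MgCl2, 1 h at room temperature; ATP formed read by coupled luciferase luminescence. Normalized to no-enzyme/110 uM thiadiazolimine inhibition; 0.3 nM enzyme column for activation.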

[3] = S16 Schwann cell viability assay (CellTiter-Glo assay) (AID 624031);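 note: cellular ATP luminescence as a viability measure; nearly all actives have a fitted effect of over 70% in size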
How it was run: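 Native S16 rat Schwann cells, 500-750 cells/well in DMEM with 10% FBS, dosed with compound after overnight culture and incubated 24h at 37 degree Celsius/5% CO2. Viability by CellTiter-Glo luminescence; % activity normalized to no-cell wells and DMSO-treated cells.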

ATS189 = experiment: qHTS profiling for inhibitors of Plasmodium falciparum proliferation (AID 504749); note: nearly all actives have a fitted effect of over 60% in size; settings: P. falciparum in erythrocytes, SYBR Green DNA, 72 h; series mostly up to 12.8 µM
How it was run: (§1)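 Readout was DNA-dye fluorescence from lysed cultures, ex 485/em 535 nm. Parasitized red cells had grown 72 h with compound; data scaled between 0.29 uM artemisinin and DMSO wells and corrected using vehicle-only plates.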

CP185 = experiment: as above; settings: P. falciparum in erythrocytes, SYBR Green DNA, 72 h; series mostly up to 12.8 µM
How it was run: as §1

CP191 = experiment: as above; settings: P. falciparum in erythrocytes, SYBR Green DNA, 72 h; series mostly up to 12.8 µM
How it was run: as §1

CP201 = experiment: as above; settings: P. falciparum in erythrocytes, SYBR Green DNA, 72 h; series mostly up to 12.8 µM
How it was run: as §1

CP247 = experiment: as above; settings: P. falciparum in erythrocytes, SYBR Green DNA, 72 h; series mostly up to 12.8 µM
How it was run: as §1

CP250 = experiment: as above; settings: P. falciparum in erythrocytes, SYBR Green DNA, 72 h; series mostly up to 12.8 µM
How it was run: as §1

CP256 = experiment: as above; settings: P. falciparum in erythrocytes, SYBR Green DNA, 72 h; series mostly up to 12.8 µM
How it was run: as §1

CP325 = experiment: as above; settings: P. falciparum in erythrocytes, SYBR Green DNA, 72 h; series mostly up to 12.8 µM
How it was run: as §1

CP329 = experiment: as above; settings: P. falciparum in erythrocytes, SYBR Green DNA, 72 h; series mostly up to 12.8 µM
How it was run: as §1

Dd2 = experiment: as above; settings: P. falciparum in erythrocytes, SYBR Green DNA, 72 h; series mostly up to 12.8 µM
How it was run: as §1

JCK = experiment: as above; settings: P. falciparum in erythrocytes, SYBR Green DNA, 72 h; series mostly up to 12.8 µM
How it was run: as §1

N140 = experiment: as above; settings: P. falciparum in erythrocytes, SYBR Green DNA, 72 h; series mostly up to 12.8 µM
How it was run: as §1

PC15 = experiment: as above; settings: P. falciparum in erythrocytes, SYBR Green DNA, 72 h; series mostly up to 12.8 µM
How it was run: as §1

PC49 = experiment: as above; settings: P. falciparum in erythrocytes, SYBR Green DNA, 72 h; series mostly up to 12.8 µM
How it was run: as §1

SC27B = experiment: as above; settings: P. falciparum in erythrocytes, SYBR Green DNA, 72 h; series mostly up to 12.8 µM
How it was run: as §1

TAB113 = experiment: as above; settings: P. falciparum in erythrocytes, SYBR Green DNA, 72 h; series mostly up to 12.8 µM
How it was run: as §1

CP262 = experiment: as above; settings: P. falciparum in erythrocytes, SYBR Green DNA, 72 h; series mostly up to 12.8 µM
How it was run: as §1

Measured: Potency

Sequence of Guanine nucleotide-binding protein G(i) subunit alpha-1 (Homo sapiens) (P63096 whole entry, looked up): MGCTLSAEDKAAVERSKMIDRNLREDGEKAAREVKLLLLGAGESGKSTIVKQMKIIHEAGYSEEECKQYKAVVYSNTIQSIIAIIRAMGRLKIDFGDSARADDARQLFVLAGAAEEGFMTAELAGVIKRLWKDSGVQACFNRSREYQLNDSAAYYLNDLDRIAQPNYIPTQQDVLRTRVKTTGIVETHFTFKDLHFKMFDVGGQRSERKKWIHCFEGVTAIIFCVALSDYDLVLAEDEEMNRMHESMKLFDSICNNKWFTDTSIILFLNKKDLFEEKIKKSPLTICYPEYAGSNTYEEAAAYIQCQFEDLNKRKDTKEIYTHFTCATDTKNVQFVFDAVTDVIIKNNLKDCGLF
Sequence of Pyruvate kinase PKM (Homo sapiens) (P14618 whole entry, looked up): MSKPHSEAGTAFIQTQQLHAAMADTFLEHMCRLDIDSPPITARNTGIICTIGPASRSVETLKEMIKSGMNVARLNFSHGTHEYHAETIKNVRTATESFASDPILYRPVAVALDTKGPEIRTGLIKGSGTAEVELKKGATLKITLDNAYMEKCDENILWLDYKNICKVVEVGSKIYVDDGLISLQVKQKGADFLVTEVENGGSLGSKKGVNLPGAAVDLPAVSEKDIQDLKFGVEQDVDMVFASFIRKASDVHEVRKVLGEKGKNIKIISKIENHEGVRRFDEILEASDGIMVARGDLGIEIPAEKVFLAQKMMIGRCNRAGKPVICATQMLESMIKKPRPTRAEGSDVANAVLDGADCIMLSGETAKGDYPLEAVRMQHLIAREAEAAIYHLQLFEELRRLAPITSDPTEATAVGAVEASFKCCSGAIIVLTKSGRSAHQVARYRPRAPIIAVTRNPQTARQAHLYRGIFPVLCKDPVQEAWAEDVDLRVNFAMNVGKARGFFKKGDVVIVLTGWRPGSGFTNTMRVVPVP

CC(C)(C)NC[C@H](O)c1cc(O)cc(O)c1
not listed: CP262
inactive: all other assays above

CC1(C)O[C@@H]2C[C@H]3[C@H]4C[C@H](F)C5=CC(=O)C=C[C@@]5(C)[C@@H]4[C@H](O)C[C@]3(C)[C@]2(C(=O)CO)O1
not listed: [1] | [2]
inactive: all other assays above

OCCN1CCN(CC/C=C2\c3ccccc3Sc3ccc(C(F)(F)F)cc32)CC1
inactive: [1] | [2]

CN1CCc2cccc3c2[C@@H]1Cc1ccc(O)c(O)c1-3
inactive: [1]

C[C@@H](C(=O)O)c1ccc(C(=O)c2cccs2)cc1
not listed: [1] | [2] | [3]
inactive: all other assays above

CC(C)(O/N=C(\C(=O)N[C@@H]1C(=O)N2C(C(=O)[O-])=C(C[n+]3ccccc3)CS[C@@H]12)c1csc(N)n1)C(=O)O
not listed: [1] | [2]
inactive: all other assays above

CC(=O)O[C@@H](C)C[N+](C)(C)C
inactive: all assays above

Cn1c(=O)c2c(ncn2C[C@@H](O)CO)n(C)c1=O
not listed: [1] | [2] | CP191
inactive: all other assays above

From PubChem BioAssay (NCATS)
